In PubChem BioAssay (NCATS):
Unmarked numbers belong to inactive results. No rule for the calls is given here.

Test system: HIV-1 nucleocapsid protein NCp7 (binding to TG oligonucleotide)
Test: HIV Nucleocapsid (AID 346);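 also: potency is for inhibitors that block NC binding and lower polarization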
Conditions: HIV-1 NC / fluorescein-TGTGTGTG probe, fluorescence polarization
Method in brief: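 Fluorescence polarization binding of 100 nM HIV-1 NC to 10 nM fluorescein-labelled TG4xF oligonucleotide. Buffer was Hepes pH 7.5 with 250mM NaCl, 1uM ZnCl2, TCEP and 2-mercaptoethanol. Compounds were incubated 1 hr at room temperature before the read.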
Potency is read from the fitted curve at half-maximal effect.

Row | Structure (SMILES) | Potency [µM]
1 | CCNc1ncc2nc(-c3ccc(OC)cc3)c(=O)n(CCC#N)c2n1 | > 20
2 | COCCNc1ccnc(-c2ccccc2C)n1 | > 20
3 | COc1ccc(CNc2ncncc2-c2ccc(C(=O)N(C)C)cc2)c(OC)c1 | > 20
4 | COc1ccc(C(=O)N2CCC3(CCN(Cc4cc(C(F)(F)F)cc(C(F)(F)F)c4)CC3)CC2)cc1 | > 20
5 | c1ccc2c(NCCN3CCOCC3)nc(-c3ccoc3)nc2c1 | > 20
6 | COc1ccc(C(=O)N2CCC3(CCCN(c4ccncc4)C3)CC2)cc1 | > 20
7 | COc1ccccc1CCn1c(=O)c(-c2ccc(Cl)cc2)nc2cncnc21 | > 20
8 | CCNc1ncc2nc(-c3cccs3)c(=O)n(C)c2n1 | > 20
9 | COc1ccc(CNc2ccnc(-c3ccccc3C(F)(F)F)n2)c(OC)c1 | > 20
10 | COc1cccc(Nc2ncc3nc(-c4ccccc4)c(=O)n(Cc4cccs4)c3n2)c1 | > 20
11 | O=c1c(-c2ccc(Cl)cc2)nc2cnc(N3CCOCC3)nc2n1-c1ccccc1 | > 20
12 | COc1ccc(Oc2ncc3nc(-c4ccc(OC)cc4)c(=O)n(C)c3n2)cc1 | > 20
13 | CCNc1ncc2nc(-c3ccc(F)cc3)c(=O)n(CCOC)c2n1 | > 4
14 | O=c1c(CCc2ccccc2)nc2cnc(Oc3cccc(Cl)c3)nc2n1C[C@H]1CCCO1 | > 20
15 | CN(C)c1ccc(-c2nc(-n3ccnc3)c3ccccc3n2)cc1 | > 20
16 | O=C(Oc1ccccc1)N1CCC2(CC1)CCN(c1ccncc1)CC2 | > 20
17 | COc1ccc(-n2c(=O)c(CCc3ccccc3)nc3cnc(N(C)C)nc32)cc1 | > 20
18 | N#CCCn1c(=O)c(-c2ccc(F)cc2)nc2cnc(N3CCOCC3)nc21 | > 20
19 | CS(=O)(=O)N1CCC2(CCN(c3ccncc3)CC2)CC1 | > 20
20 | O=C(c1ccco1)N1CCC[C@@]2(CCN(c3ncccn3)C2)C1 | > 20

Row | Structure (SMILES) | Potency [µM]
21 | CS(=O)(=O)Nc1cccc(-c2nccc(NCc3cccs3)n2)c1 | > 20
22 | COc1ccccc1CN1CC2(CCN(C(=O)c3cc(C(F)(F)F)cc(C(F)(F)F)c3)CC2)C1 | > 20
23 | COc1ccc(CNc2ncnc3ccc(-c4ccc5c(c4)OCO5)cc23)c(OC)c1 | > 20
24 | CCNc1ncc2nc(-c3cc(F)cc(F)c3)c(=O)n(C[C@H]3CCCO3)c2n1 | > 20
25 | COc1ccc(-n2c(=O)cnc3cnc(N4CCN(C)CC4)nc32)cc1 | > 20
26 | O=C(c1csnn1)N1CCC2(CC1)CCN(c1ccccn1)CC2 | > 20
27 | CCNc1ncc2nc(-c3ccc(F)cc3)c(=O)n(C[C@H]3CCCO3)c2n1 | > 20
28 | O=S(=O)(c1ccccc1)N1CCC2(CCCN(c3ccncc3)C2)CC1 | > 20
29 | COc1ccc(-c2nc3cnc(N(C)C)nc3n(Cc3cccs3)c2=O)cc1 | > 20
30 | c1nc(NC2CCNCC2)c2cc(-c3ccc4c(c3)OCO4)ccc2n1 | > 20
31 | COCCn1c(=O)c(-c2ccccc2)nc2cnc(Oc3ccc(OC)cc3)nc21 | > 20
32 | COc1ccc(CNc2nc(-c3ccoc3)nc3ccccc23)c(OC)c1 | > 20
33 | COc1ccc(C(=O)N2CCC3(CC2)CN(C(=O)Nc2cccc(C#N)c2)C3)cc1 | > 20
34 | COc1ccc(-n2c(=O)c(CCc3ccccc3)nc3cnc(N4CCN(C)CC4)nc32)cc1 | > 20
35 | Cn1cccc1C(=O)N1CCC[C@@]2(CCN(c3ccccc3)C2)C1 | > 20
36 | CS(=O)(=O)N1CCC2(CC1)CN(c1ccccn1)C2 | > 20
37 | O=c1c(CCc2ccccc2)nc2cnc(N3CCNCC3)nc2n1-c1ccccc1 | > 20
38 | O=C(c1ccco1)N1CCC2(CC1)CN(C(c1ccccc1)c1ccccc1)C2 | > 20
39 | COCCn1c(=O)cnc2cnc(N3CCNCC3)nc21 | > 20
40 | Cc1nc2cnc(N(C)C)nc2n(CCc2ccccc2)c1=O | > 20
